Cycloheximide cs = Cycloheximide Counterscreen for Small Molecule Inhibitors of Shiga Toxin; cell reporter, cycloheximide protein synthesis inhibition counterscreen; hit rate 12% among 300,000; AID 2314, 2010; max response, %; in the data active = max response mostly above about 13%, no sharp cut-off; inactive = mostly below about 14%; also: read at 38.3 µM for the half of the compounds with a filed dose; 0% is about no effect
Pf growth 96h = Primary qHTS for delayed death inhibitors of the malarial parasite plastid, 96 hour incubation | P. falciparum luciferase reporter growth, 96 h | Potency, µM (titrated, usually from 28.7 µM), for inactives: at the highest dose activity change, negative = inhibition, actives largely listed as inhibitors | hit rate 6.9% among 320,000 | AID 504834, 2011; also: potency is read from the fitted curve at half-maximal effect; % is scaled to controls: 0 for no effect and ±100 for the full control effect
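P. falciparum expressing integrated firefly luciferase, in erythrocytes at 2% hematocrit, 0.05% parasitemia, incubated with compounds 96 h at 37 C, 5% CO2. Growth inhibition read as loss of luminescence; two-generation exposure targets delayed-death apicoplast inhibitors.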
Shiga inhibitor = A qHTS for Small Molecule Inhibitors of Shiga Toxin. Vero cells, Shiga toxin protein synthesis inhibition reporter. AID 2315, 2010. inhibition, % at 38.7 µM. hit rate 9.2% among 290,000; in the data active = inhibition mostly above about 28%, no sharp cut-off; inactive = mostly below about 43%; also: 0% is about no effect
Sm TGR block = qHTS Assay for the Inhibitors of Schistosoma Mansoni Peroxiredoxins; purified TGR, DTNB reduction, TNB absorbance 405 nm; Potency, µM (series often up to 114 µM), without a hit: at the highest dose activity change, negative = inhibition, actives largely listed as inhibitors; hit rate 3% among 360,000; Schistosoma mansoni thioredoxin glutathione reductase (TGR), Q962Y6; AID 485364, 2010; also: potency is read from the fitted curve at half-maximal effect; % is scaled to controls: 0 for no effect and ±100 for the full control effect; nearly all actives have a fitted effect of over 60% in size
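TGR 20 nM + NADPH 100 uM (dispensed conc.), cpd preinc 15 min RT; start with NADPH (500 uM addition) then DTNB (15 mM addition). Kinetic TNB absorbance, 405 nm filter. Four-parameter Hill fit across titration.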
Pf growth 48h = Primary qHTS for delayed death inhibitors of the malarial parasite plastid, 48 hour incubation; Potency, µM (series often up to 28.7 µM), for the others: at the top dose activity change, negative = inhibition, hits mostly inhibitors; hit rate 5.9% among 310,000; P. falciparum luciferase growth in erythrocytes, 48 h; also: potency is read from the fitted curve at half-maximal effect; % is scaled to controls: 0 for no effect and ±100 for the full control effect
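Growth was read as firefly luciferase luminescence after a 48 h, 37 C, 5% CO2 exposure of compounds to reporter-bearing P. falciparum cultures (0.1% parasitemia, 2% hematocrit final) in Albumax-supplemented RPMI 1640.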
NS1 inh = qHTS Assay for Inhibitors of Influenza NS1 Protein Function; AID 2326, 2010; hit rate 0.4% among 270,000; Potency, µM (series often up to 46.1 µM), for inactives: top-dose activity, positive = more growth; calls by dose curve; also: potency is read from the fitted curve at half-maximal effect; actives are rising curves; nearly all actives have a fitted effect of over 50% in size
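S. cerevisiae expressing influenza A NS1, grown in glucose, washed, then diluted 1:100 into pH 6.0 -URA galactose medium with 23 nl compound. Growth recovery read as OD600; NS1-free strain serves as control.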
* hit, by the source's call; ? = inconclusive; / = no result shown; [ ] = dose if it differs, or a comment. The list is not random: actives were taken first. Their share in the collection is about 21%. Unless noted, calls follow the shape of the dose curve; as a rule, active = well fitted curve in the direction sought with a large enough effect; inconclusive = small, poorly fitted or top-dose-only effect, or another doubt; inactive = no such curve, though single readings can be large; an effect the other way counts as inactive or inconclusive.

SMILES	Cycloheximide cs	Pf growth 96h	Shiga inhibitor	Sm TGR block	Pf growth 48h	NS1 inh
C=CCNc1cnn(-c2ccccc2)c(=O)c1Cl	17.9*	4.0%	79.4	/	0.9%	-1.0%
Cc1ccc(/C=C(\NC(=O)c2ccccc2)C(=O)N2CCCC2C(=O)O)cc1 (centres undefined)	-1.4	90.7%	12.1	0.8%	-2.4%[5.75 µM]	/
COc1ccc(-c2[nH]ncc2CN2CCC(C(=O)c3ccc(F)cc3)CC2)cc1	-1.2	?	4.5	1.2%	?	1.8%
COc1cccc(C(=O)Nc2nc3nc(C)c(Cc4ccccc4)c(=O)n3[nH]2)c1	/	/	/	0.9%	/	/
CCCONC(=O)Nc1ccccc1[N+](=O)[O-]	7.7	0.0%	13.6	-2.9%	49.3%	-12.7%
Cc1ccc(CNC(=O)CSc2nc3n[nH]c(C)c3c(=N)n2-c2cccc(C)c2)cc1	-2.4	9.28µM*	-5.7	-0.6%	/	17.3%
CC(=O)Nc1ccc(NS(=O)(=O)c2ccc(CN3C(=O)c4cccnc4C3=O)cc2)cc1	5.4	-7.3%	-12.2	-0.4%	-34.8%	0.1%
Cc1ccc(OC(C)C(=O)Nc2ccc3c(c2)n(C)c(=O)n3C)cc1C (centres undefined)	-2.3	?	/	-4.9%	?	-13.1%
COc1cc(OC)cc(C(=O)/C=C2\Sc3ccccc3N2C)c1	41.0*	87.2%	42.1*	-10.0%	148.5%	-13.8%
O=C(c1ccc(Cn2cc(Cl)cn2)cc1)N1CCN(c2ccccc2)CC1	-1.1	7.38µM*	25.2	-5.2%	-13.9%	-61.4%
CCOc1ccc(C(=O)CN2CCN(S(=O)(=O)c3ccc(Cl)cc3)CC2)cc1	-0.5	66.7%	6.7	31.6µM*	-8.9%	-93.5%
O=C(Nc1ccc(N2CCN(C(=O)c3ccco3)CC2)cc1)c1ccco1	12.4*	?	42.8	2.2%[57.1 µM]	-9.2%	-1.6%
Cc1cc(O)c2c(CN3CCN(Cc4ccccc4)CC3)cc(=O)oc2c1	0.9	8.28µM*	-2.4	-31.6%	?	-4.0%
O=C(COc1ncnc2c(Cl)cc(Cl)cc12)Nc1cc([N+](=O)[O-])ccc1Cl	-1.6	37.3%	-16.9	-19.6%	19.3%	27.6%
COCCNC(=O)C(c1cccnc1)N(Cc1ccc(C)cc1)C(=O)Cn1nnc2ccccc21 (centres undefined)	-4.8	27.8%	-11.3	2.9%[57.1 µM]	24.5%	-4.5%
Cc1ccc(CSc2ccc3nnc(-c4cccnc4)n3n2)cc1	-7.5	?	-11.8	2.4%	?	2.4%
CCc1cc(=O)oc2cc(C)cc(O)c12	5.6	21.3%	-12.6	4.9%	/	-99.9%
CCCC(=O)N1CCN(c2nc(CC(C)C)c3c(c2C#N)CCC3)CC1	6.5	0.0%	17.3	0.0%	2.62µM*	-73.0%
OC1(c2ccc3c(c2)OCO3)CCN(Cc2ccc(F)cc2)CC1	-2.5	51.7%	-10.5	0.8%	-18.1%	?
O=C(Oc1ccc2ccccc2c1)c1ccccc1	22.5*	19.7%	94.2	-1.2%	/	-10.7%
Cc1ccc(C(=O)Nc2ccc(N3CCN(C(=O)c4ccco4)CC3)cc2)cc1	9.4	-19.1%	-3.8	1.4%[57.1 µM]	?	1.4%
Cc1ccc(CCNC(=O)CCCn2nc(C)c3c(C)n(-c4ccc(C)cc4)nc3c2=O)cc1	2.1	?	-3.4	-19.1%	0.6%	8.6%
CCOc1ccc(N2C(=O)NC(=O)/C(=C\c3cc(OC)c(OC)cc3[N+](=O)[O-])C2=O)cc1	-2.5	0.0%	-19.0	?	15.6%	?
Cc1ccccc1CSCCNC(=O)Nc1ccccc1	15.1*	-8.0%	23.6	-2.7%	?	-45.7%
COc1cccc(CN(C(=O)c2ccccc2Br)C2CCS(=O)(=O)C2)c1 (centres undefined)	-7.2	?	-6.7	4.6%	-12.2%	-4.7%
SMILES	Cycloheximide cs	Pf growth 96h	Shiga inhibitor	Sm TGR block	Pf growth 48h	NS1 inh
CN(C)/C=C/C(=O)c1ccccc1	41.1*	-4.1%	63.4*	-25.9%	15.0%	-7.2%
COc1cccc(/C=C/C(=O)NCc2cn3cc(Cl)ccc3n2)c1OC	5.8	-9.2%	14.0	0.6%	10.5%	-6.7%
CN1c2ccccc2-c2nc3ccccc3n2C1c1cccs1 (centres undefined)	21.6	1.65µM*	-16.1	1.3%	8.28µM*	-68.0%
O=C(Nc1c(C(=O)Nc2cccc(F)c2)oc2ccccc12)c1ccc2c(c1)OCO2	12.0	?	30.2	-30.0%	56.8%	-8.6%
O=C(OCc1nnn(Cc2ccccc2)c1-c1c(COC(=O)c2ccccc2)nnn1Cc1ccccc1)c1ccccc1	0.1	1.85µM*	-3.3	3.8%	3.29µM*	4.1%
c1ccc(CCNc2nc(-c3cccnc3)cs2)cc1	61.8*	?	39.6*	0.7%	?	-19.3%
Cc1ccc(-n2ncc(C(=O)NC3CCN(Cc4ccccc4)CC3)c2C2CCN(C(=O)OC(C)(C)C)CC2)cc1C	/	/	/	1.2%	/	/
COc1cc(/C=C2/NC(=O)NC2=O)ccc1OCC(=O)Nc1ccc(F)cc1	-0.8	5.6%	-5.9	-2.3%	18.3%	11.0%
CC(=O)Nc1ccc(NC(=O)c2cc(-c3cccs3)on2)cc1	/	/	/	-1.9%	/	/
CCc1ccccc1NC(=S)N1CCC(C(=O)c2ccc(F)cc2)CC1	3.1	-11.3%	14.5	19.9%	26.2%	17.1%
COc1ccc(-c2nc3ccccc3s2)cc1NC(=O)c1cccc([N+](=O)[O-])c1C	/	/	/	-0.6%	/	/
Brc1ccc(Oc2ncc(CN3CCOCC3)s2)cc1	33.0*	76.9%	40.7	0.0%	83.8%	-22.3%
CC(C)(C)OC(=O)N1CCN(c2ccc(NC(=O)c3ccco3)cc2)CC1	7.3	1.9%	14.0	-13.2%	7.38µM*	-31.9%
NC(=O)N/N=C/c1cn(CC(=O)Nc2ccc(F)cc2)c2ccccc12	-1.9	26.3%	-6.0	0.6%	3.7%	3.2%
COc1cccc(CNC(=O)NCc2noc3ccc(C)cc23)c1	/	/	/	-0.1%	/	/
COc1cc(NC(=S)Nc2cccnc2)cc(OC)c1	8.5	9.2%	4.4	44.7µM*	?	26.6%
COc1cccc(C2C(C(N)=O)=C(C)Nc3ncnn32)c1 (centres undefined)	/	/	/	-0.6%	/	/
Cc1ccc(Cn2nc(-c3ccccc3)nc2-c2ccccc2)cc1	44.9*	151.8%	121.5*	17.6%	46.3%	-1.0%

Screens from PubChem.
